Source: PubChem BioAssay (NCATS)
Records with an inconclusive call do not appear. Activity calls are given as the source filed them. The call rests on the fitted dose curve; in most records, active means well fitted curve in the direction sought with a large enough effect; inconclusive means small, poorly fitted or top-dose-only effect, or another doubt; inactive means no such curve, though single readings can be large; an effect the other way counts as inactive or inconclusive.

Tests used:
[1] = qHTS of pediatric cancer cell lines to identify multiple opportunities for drug repurposing: Primary screen for SK-N-MC cells (AID 1347093);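 further: series mostly up to about 46 µM; plate controls were DMSO neutral control for no effect and bortezomib for full effect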
Outline: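 Metabolically active cells were quantified by ATP-dependent luminescence (CellTiter-Glo, 15 min at room temperature) following 48 h treatment. Cells had been plated at 500-1,000 per well and settled for 5 h beforehand.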

[2] = qHTS of pediatric cancer cell lines to identify multiple opportunities for drug repurposing: Primary screen for BT-37 cells (AID 1347094);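 further: series mostly up to about 57 µM; plate controls were DMSO for no effect and bortezomib for full effect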
Outline: (§1)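 Following a 5-hour attachment period, cells at 500-1,000/well received compounds and were cultured for 48 hours. CellTiter-Glo was added and luminescence read to estimate viable, metabolically active cells.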

[3] = qHTS of pediatric cancer cell lines to identify multiple opportunities for drug repurposing: Primary screen for NB-EBc1 cells (AID 1347095);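 further: plate controls were DMSO neutral control for no effect and bortezomib for full effect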
Outline: as §1

[4] = qHTS of pediatric cancer cell lines to identify multiple opportunities for drug repurposing: Primary screen for U-2 OS cells (AID 1347096);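 further: plate controls were DMSO wells for no effect and bortezomib positive control wells for full effect; nearly all actives have a fitted effect of over 50% in size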
Outline: (§2)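 Cells (500-1,000/well) in growth media were settled 5 h at 37 degrees C, then given compounds for 48 h. Viability was read as CellTiter-Glo luminescence. Primary runs used MIPE at 11 points (0.78 nM-46 µM) and NPC at 8 points (0.59 nM-46 µM); follow-ups used 11 points.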

[5] = qHTS of pediatric cancer cell lines to identify multiple opportunities for drug repurposing: Primary screen for Saos-2 cells (AID 1347097); further: on the % scale 0 is the no-effect control and ±100 the full control effect; nearly all actives have a fitted effect of over 40% in size
Outline: as §1

[6] = qHTS of pediatric cancer cell lines to identify multiple opportunities for drug repurposing: Primary screen for SK-N-SH cells (AID 1347098);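 further: DMSO served as neutral control and bortezomib at 2.3 µM as positive control; on the % scale 0 is the no-effect control and ±100 the full control effect; nearly all actives have a fitted effect of over 65% in size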
Outline: (§3)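 Cells (500-1,000/well) rested 5 h, then received compounds for 48 h; metabolically active cells were measured by CellTiter-Glo luminescence. Final concentrations spanned up to 46 µM (MIPE, 11-point) or 0.59 nM-46 µM (NPC, 8-point) in primary screens, 11-point in follow-ups.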

[7] = qHTS of pediatric cancer cell lines to identify multiple opportunities for drug repurposing: Primary screen for NB1643 cells (AID 1347099);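 further: plate controls were DMSO neutral control for no effect and bortezomib positive control for full effect; nearly all actives have a fitted effect of over 50% in size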
Outline: as §1

[8] = qHTS of pediatric cancer cell lines to identify multiple opportunities for drug repurposing: Primary screen for LAN-5 cells (AID 1347100);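 further: plate controls were DMSO neutral control for no effect and bortezomib positive control for full effect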
Outline: as §2

[9] = qHTS of pediatric cancer cell lines to identify multiple opportunities for drug repurposing: Primary screen for BT-12 cells (AID 1347101);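 further: plate controls were DMSO for no effect and bortezomib positive control for full effect; nearly all actives have a fitted effect of over 25% in size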
Outline: as §3

[10] = qHTS of pediatric cancer cell lines to identify multiple opportunities for drug repurposing: Primary screen for Rh18 cells (AID 1347102); further: on the % scale 0 is the no-effect control and ±100 the full control effect; nearly all actives have a fitted effect of over 65% in size
Outline: as §2

CCS(=O)(=O)c1ccc(OC)c(C(=O)OC)c1
inactive: Potency [1] | Potency [2] | Potency [3] | Potency [4] | Potency [5] | Potency [6] | Potency [7] | Potency [8] | Potency [9] | Potency [10]

CC(=O)OC[C@H]1O[C@@H](OC(C)=O)[C@H](OC(C)=O)[C@@H]1OC(C)=O
inactive: Potency [1] | Potency [2] | Potency [3] | Potency [4] | Potency [5] | Potency [6] | Potency [7] | Potency [8] | Potency [9] | Potency [10]

Cc1oc(=O)oc1COC(=O)[C@@H]1N2C(=O)[C@@H](NC(=O)[C@H](N)c3ccccc3)[C@H]2SC1(C)C
inactive: Potency [1] | Potency [2] | Potency [3] | Potency [4] | Potency [5] | Potency [6] | Potency [7] | Potency [8] | Potency [9] | Potency [10]

COc1cc(C(=O)NC2CCCNC2)cc(OC)c1OC (stereo not given)
inactive: Potency [1] | Potency [2] | Potency [3] | Potency [4] | Potency [5] | Potency [6] | Potency [7] | Potency [8] | Potency [9] | Potency [10]

COc1ccc2cc(C=O)ccc2c1
inactive: Potency [1] | Potency [2] | Potency [3] | Potency [4] | Potency [5] | Potency [6] | Potency [7] | Potency [8] | Potency [9] | Potency [10]

CC(C)CCCC(C)NCCC(C)C (stereo not given)
inactive: Potency [1] | Potency [2] | Potency [3] | Potency [4] | Potency [5] | Potency [6] | Potency [7] | Potency [8] | Potency [9] | Potency [10]

NCC[C@H](O)C(=O)N[C@@H]1C[C@H](N)[C@@H](O[C@H]2O[C@H](CN)[C@@H](O)[C@H](O)[C@@H]2O)[C@H](O)[C@@H]1O[C@H]1O[C@H](CO)[C@@H](O)[C@H](N)[C@@H]1O
inactive: activity change, negative = cytotoxic [1] -10.7% [at 0.597 µM] | activity change, negative = cytotoxic [2] 11.5% [at 0.745 µM] | activity change, negative = cytotoxic [3] 17.9% [at 0.597 µM] | activity change, negative = cytotoxic [4] 14.2% [at 0.597 µM] | activity change, negative = cytotoxic [5] 9.12% [at 0.597 µM] | activity change, negative = cytotoxic [6] -13.1% [at 0.741 µM] | activity change, negative = cytotoxic [7] 2.83% [at 0.597 µM] | activity change, negative = cytotoxic [8] 0.172% [at 0.597 µM] | activity change, negative = cytotoxic [9] 5.54% [at 0.745 µM] | activity change, negative = cytotoxic [10] 1.72% [at 0.597 µM]

O=C1Nc2cc(Cl)ccc2Oc2ccccc21
inactive: Potency [1] | Potency [2] | Potency [3] | Potency [4] | Potency [5] | Potency [6] | Potency [7] | Potency [8] | Potency [9] | Potency [10]

OCc1cccnc1
inactive: Potency [1] | Potency [2] | Potency [3] | Potency [4] | Potency [5] | Potency [6] | Potency [7] | Potency [8] | Potency [9] | Potency [10]

C/C(=N\O)[C@@H](C)NCC(C)(C)CN[C@H](C)/C(C)=N/O
inactive: Potency [1] | Potency [2] | Potency [3] | Potency [4] | Potency [5] | Potency [6] | Potency [7] | Potency [8] | Potency [9] | Potency [10]

C/C(=N/NC(=O)c1ccncc1)C(=O)O
inactive: Potency [1] | Potency [2] | Potency [3] | Potency [4] | Potency [5] | Potency [6] | Potency [7] | Potency [8] | Potency [9] | Potency [10]

CCN1CCN(C(=O)N[C@@H](C(=O)N[C@@H]2C(=O)N3[C@@H]2SC(C)(C)[C@H]3C(=O)O)c2ccccc2)C(=O)C1=O
inactive: Potency [1] | Potency [2] | Potency [3] | Potency [4] | Potency [5] | Potency [6] | Potency [7] | Potency [8] | Potency [9] | Potency [10]

CN(C(=O)C(Cl)Cl)c1ccc(OC(=O)c2ccco2)cc1
inactive: Potency [1] | Potency [2] | Potency [3] | Potency [4] | Potency [5] | Potency [6] | Potency [7] | Potency [8] | Potency [9] | Potency [10]

OC[C@]1(O)OC[C@@H](O)[C@H](O)[C@@H]1O
inactive: Potency [1] | Potency [2] | Potency [3] | Potency [4] | Potency [5] | Potency [6] | Potency [7] | Potency [8] | Potency [9] | Potency [10]

C=CCOc1cc(Cl)ccc1C(=O)NCCN(CC)CC
inactive: Potency [1] | Potency [2] | Potency [3] | Potency [4] | Potency [5] | Potency [6] | Potency [7] | Potency [8] | Potency [9] | Potency [10]

Cc1ncc(CO)c(CO)c1O
inactive: Potency [1] | Potency [2] | Potency [3] | Potency [4] | Potency [5] | Potency [6] | Potency [7] | Potency [8] | Potency [9] | Potency [10]

C[C@H]1NCc2cc(-c3ccc4c(=O)c(C(=O)O)cn(C5CC5)c4c3OC(F)F)ccc21
inactive: Potency [1] | Potency [2] | Potency [3] | Potency [4] | Potency [5] | Potency [6] | Potency [7] | Potency [8] | Potency [9] | Potency [10]

C=CC[N+]1([C@H]2C[C@H]3[C@@H]4CC[C@H]5C[C@H](OC(C)=O)[C@@H](N6CCCCC6)C[C@]5(C)[C@H]4CC[C@]3(C)[C@H]2OC(=O)CC)CCCCC1
inactive: Potency [1] | Potency [2] | Potency [3] | Potency [4] | Potency [5] | Potency [6] | Potency [7] | Potency [8] | Potency [9] | Potency [10]

CC(C)(Oc1ccc(Cl)cc1)C(=O)OCCCOC(=O)C(C)(C)Oc1ccc(Cl)cc1
inactive: Potency [1] | Potency [2] | Potency [3] | Potency [4] | Potency [5] | Potency [6] | Potency [7] | Potency [8] | Potency [9] | Potency [10]

CCCc1c2oc(C(=O)O)cc(=O)c2cc2c(=O)cc(C(=O)O)n(CC)c12
inactive: Potency [1] | Potency [2] | Potency [3] | Potency [4] | Potency [5] | Potency [6] | Potency [7] | Potency [8] | Potency [9] | Potency [10]

CC(=O)CC/C=C(\C)CC/C=C(\C)CC/C=C(\C)CCC=C(C)C
inactive: Potency [1] | Potency [2] | Potency [3] | Potency [4] | Potency [5] | Potency [6] | Potency [7] | Potency [8] | Potency [9] | Potency [10]
